Test results taken from PubChem BioAssay AID1159580 (chemical genetic matrix, 2015).
The campaign covered roughly 5,500 compounds. About 2,000 (36%) were called active. Another 18% or so got no clear call; they are omitted. Rule as the data show it: active = normalized growth mostly below about 0.91 (no sharp cut-off); inconclusive = no clear call, values can overlap the other calls; inactive = mostly above about 0.92. Some of the results follow.

Assay: chemical genetic growth profiling, strain panel (AID 1159580);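 also: tested at 20 µM; growth read once vehicle control cultures reached saturation at 30 °C; 1 = growth at the plate median or of vehicle wells; lower values mean less growth of the strain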
Conditions: growth OD

Measured: normalized growth

Nc1ccc(S(=O)(=O)Nc2ccccn2)cc1
inactive: S. cerevisiae deletion strains, locus YKL009W, strain mrt4, stronger effect = lower value 0.993 | S. cerevisiae deletion strains, locus YKL068W, stronger effect = lower value 0.991 | S. cerevisiae deletion strains, locus YKL085W, strain MDH1 (second series), stronger effect = lower value 0.982 | S. cerevisiae deletion strains, locus YKL085W, strain MDH1, stronger effect = lower value 0.982 | S. cerevisiae deletion strains, locus YKL160W, strain elf1, stronger effect = lower value 1.02 | S. cerevisiae deletion strains, locus YKL190W, strain CNB1, stronger effect = lower value 1.01 | S. cerevisiae deletion strains, locus YKR001C, strain vps1, stronger effect = lower value 0.995 | S. cerevisiae deletion strains, locus YKR026C, strain gcn3, stronger effect = lower value 1.02 | S. cerevisiae deletion strains, locus YKR091W, strain srl3, stronger effect = lower value 1.01 | S. cerevisiae deletion strains, locus YLL001W, strain dnm1, stronger effect = lower value 1.03 | S. cerevisiae deletion strains, locus YLL026W, stronger effect = lower value 1.02 | S. cerevisiae deletion strains, locus YLL041C, strain sdh2, stronger effect = lower value 1.01 | S. cerevisiae deletion strains, locus YLR027C, strain aat2, stronger effect = lower value 1.01 | S. cerevisiae deletion strains, locus YLR039C, strain RIC1, stronger effect = lower value 1.03 | S. cerevisiae deletion strains, locus YLR058C, strain SHM2, stronger effect = lower value 1.01 | S. cerevisiae deletion strains, locus YLR102C, strain apc9, stronger effect = lower value 0.993 | S. cerevisiae deletion strains, locus YLR113W, strain HOG1, stronger effect = lower value 0.976 | S. cerevisiae deletion strains, locus YLR221C, strain rsa3, stronger effect = lower value 0.993 | S. cerevisiae deletion strains, locus YLR258W, strain gsy2, stronger effect = lower value 1 | S. cerevisiae deletion strains, locus YLR262C, strain YPT6 (second series), stronger effect = lower value 1.03 | S. cerevisiae deletion strains, locus YLR262C, strain YPT6, stronger effect = lower value 1.04 | S. cerevisiae deletion strains, locus YLR268W, strain sec22, stronger effect = lower value 0.944 | S. cerevisiae deletion strains, locus YLR320W, strain mms22, stronger effect = lower value 0.985 | S. cerevisiae deletion strains, locus YLR330W, strain CHS5, stronger effect = lower value 1 | S. cerevisiae deletion strains, locus YLR342W, strain FKS1 (second series), stronger effect = lower value 0.985 | S. cerevisiae deletion strains, locus YLR342W, strain FKS1, stronger effect = lower value 1.01 | S. cerevisiae deletion strains, locus YLR357W, strain rsc2, stronger effect = lower value 0.996 | S. cerevisiae deletion strains, locus YLR370C, strain arc18, stronger effect = lower value 1.01 | S. cerevisiae deletion strains, locus YLR371W, strain rom2, stronger effect = lower value 0.99 | S. cerevisiae deletion strains, locus YLR384C, strain iki3, stronger effect = lower value 1.01 | S. cerevisiae deletion strains, locus YLR418C, strain cdc73, stronger effect = lower value 0.985 | S. cerevisiae deletion strains, locus YML016C, strain PPZ1, stronger effect = lower value 1.01 | S. cerevisiae deletion strains, locus YML032C, strain rad52, stronger effect = lower value 0.97 | S. cerevisiae deletion strains, locus YML120C, strain ndi1, stronger effect = lower value 1.01 | S. cerevisiae deletion strains, locus YML124C, strain tub3, stronger effect = lower value 1 | S. cerevisiae deletion strains, locus YMR058W, strain fet3, stronger effect = lower value 1.03 | S. cerevisiae deletion strains, locus YMR078C, strain ctf18, stronger effect = lower value 0.989 | S. cerevisiae deletion strains, locus YMR125W, strain sto1, stronger effect = lower value 1.01 | S. cerevisiae deletion strains, locus YMR129W, stronger effect = lower value 1.01 | S. cerevisiae deletion strains, locus YMR205C, strain PFK2, stronger effect = lower value 1.01 | S. cerevisiae deletion strains, locus YMR223W, strain ubp8, stronger effect = lower value 1.01 | S. cerevisiae deletion strains, locus YMR231W, strain pep5, stronger effect = lower value 1.01 | S. cerevisiae deletion strains, locus YMR263W, strain SAP30, stronger effect = lower value 1.01 | S. cerevisiae deletion strains, locus YMR307W, strain GAS1, stronger effect = lower value 1.02 | S. cerevisiae deletion strains, locus YNL067W, strain RPL9B, stronger effect = lower value 1.01 | S. cerevisiae deletion strains, locus YNL071W, strain lat1, stronger effect = lower value 0.998 | S. cerevisiae deletion strains, locus YNL128W, strain TEP1, stronger effect = lower value 1.01 | S. cerevisiae deletion strains, locus YNL153C, strain GIM3, stronger effect = lower value 1.01 | S. cerevisiae deletion strains, locus YNL183C, strain NPR1, stronger effect = lower value 0.945 | S. cerevisiae deletion strains, locus YNL209W, strain ssb2, stronger effect = lower value 1.01 | S. cerevisiae deletion strains, locus YNL233W, strain BNI4, stronger effect = lower value 1 | S. cerevisiae deletion strains, locus YNL248C, strain rpa49, stronger effect = lower value 0.985 | S. cerevisiae deletion strains, locus YNL250W, strain rad50, stronger effect = lower value 0.988 | S. cerevisiae deletion strains, locus YNL271C, strain bni1, stronger effect = lower value 0.998 | S. cerevisiae deletion strains, locus YNL298W, strain CLA4, stronger effect = lower value 0.988 | S. cerevisiae deletion strains, locus YNL307C, strain MCK1, stronger effect = lower value 0.997 | S. cerevisiae deletion strains, locus YNL322C, strain KRE1 (second series), stronger effect = lower value 1.01 | S. cerevisiae deletion strains, locus YNL322C, strain KRE1, stronger effect = lower value 1 | S. cerevisiae deletion strains, locus YNR049C, strain mso1, stronger effect = lower value 1.02 | S. cerevisiae deletion strains, locus YNR052C, strain pop2, stronger effect = lower value 0.991 | S. cerevisiae deletion strains, locus YOL006C, strain TOP1, stronger effect = lower value 1.05 | S. cerevisiae deletion strains, locus YOL012C, strain htz1 0.921 | S. cerevisiae deletion strains, locus YOL147C, strain pex11, stronger effect = lower value 1 | S. cerevisiae deletion strains, locus YOR001W, strain rrp6, stronger effect = lower value 1.02 | S. cerevisiae deletion strains, locus YOR061W, strain CKA2, stronger effect = lower value 1.01 | S. cerevisiae deletion strains, locus YOR069W, strain VPS5, stronger effect = lower value 1.01 | S. cerevisiae deletion strains, locus YOR070C, strain gyp1, stronger effect = lower value 1 | S. cerevisiae deletion strains, locus YOR080W, strain dia2, stronger effect = lower value 1.02 | S. cerevisiae deletion strains, locus YOR083W, strain WHI5, stronger effect = lower value 0.991 | S. cerevisiae deletion strains, locus YOR106W, strain vam3, stronger effect = lower value 1.04 | S. cerevisiae deletion strains, locus YOR136W, strain idh2, stronger effect = lower value 0.992 | S. cerevisiae deletion strains, locus YOR144C, strain elg1, stronger effect = lower value 0.989 | S. cerevisiae deletion strains, locus YOR184W, strain ser1, stronger effect = lower value 0.993 | S. cerevisiae deletion strains, locus YOR231W, strain MKK1, stronger effect = lower value 0.986 | S. cerevisiae deletion strains, locus YOR265W, strain rbl2, stronger effect = lower value 1.01 | S. cerevisiae deletion strains, locus YOR270C, strain vph1, stronger effect = lower value 1.01 | S. cerevisiae deletion strains, locus YOR290C, strain snf2, stronger effect = lower value 0.997 | S. cerevisiae deletion strains, locus YOR316C, strain cot1, stronger effect = lower value 0.994 | S. cerevisiae deletion strains, locus YPL051W, strain arl3, stronger effect = lower value 1.01 | S. cerevisiae deletion strains, locus YPL078C, strain atp4, stronger effect = lower value 1.02 | S. cerevisiae deletion strains, locus YPL106C, strain sse1, stronger effect = lower value 0.975 | S. cerevisiae deletion strains, locus YPL240C, strain hsp82, stronger effect = lower value 1.02 | S. cerevisiae deletion strains, locus YPL256C, strain CLN2, stronger effect = lower value 0.968 | S. cerevisiae deletion strains, locus YPR119W, strain clb2, stronger effect = lower value 0.975 | S. cerevisiae deletion strains, locus YPR141C, strain kar3, stronger effect = lower value 0.99 | S. cerevisiae deletion strains, locus YPR163C, strain tif3, stronger effect = lower value 0.993 | S. cerevisiae deletion strains, locus YPR167C, strain met16, stronger effect = lower value 0.986 | S. cerevisiae deletion strains, strain wtn01, stronger effect = lower value 0.998 | S. cerevisiae strains, strain wild type, stronger effect = lower value 1.01
